# Measurements reported in PubChem BioAssay AID2315 (National Center for Advancing Translational Sciences (NCATS), 2010).
# The campaign covered roughly 290,000 compounds. About 27,000 (9.3%) were called active. Rule as the data show it: active = inhibition mostly above about 28% (no sharp cut-off); inactive = mostly below about 43%. This excerpt belongs to a sample that is enriched for actives.
# Test: A qHTS for Small Molecule Inhibitors of Shiga Toxin; also: 0% is about no effect
# Settings: Vero cells, Shiga toxin protein synthesis inhibition reporter; at 38.7 µM, active compounds read high
row,SMILES,inhibition
1,O=C(Nc1nncs1)c1ccccc1NS(=O)(=O)c1cccs1,-4.57% (inactive)
2,O=C(c1ccc(Cl)c(S(=O)(=O)N2CCCCC2)c1)N1CCCCCC1,-21.7% (inactive)
3,Cc1c(C(=O)NC2CCCCC2)oc2ccccc12,60.6% (inactive)
4,CC(=O)c1sc(N/N=C\c2ccc(C)cc2)nc1C,72.3% (active)
5,CC(=O)c1ccc(N2CCN(C(=O)C3CCN(S(=O)(=O)c4ccc5c(c4)CC(C)N5C(=O)C4CC4)CC3)CC2)cc1 (stereo not drawn),22.9% (inactive)
6,O=C(O)c1c(NC(=O)N2CCCC2)sc2c1CCCC2,36.9% (inactive)
7,COCCOC1CCN(C(=O)c2ccc(OC)c(OC3CCN(C(C)C)CC3)c2)CC1,3.86% (inactive)
8,CC(=O)c1ccc(S(=O)(=O)NCc2nnnn2-c2ccccc2)cc1,-2.55% (inactive)
9,O=C(CN1CCN(c2ccccc2)CC1)Nc1ccc(F)cc1,2.65% (inactive)
10,CCOc1cccc(C(=O)Nc2cnn(Cc3ccccc3)c2)c1,17.4% (inactive)
11,CCc1ccc(NC(=O)CS(=O)CC(=O)N2CCN(c3ccccc3F)CC2)cc1 (stereo not drawn),9.39% (inactive)
12,CN(C)/C=C(/C(=O)c1ccccc1)S(=O)(=O)c1ccc(Cl)cc1,13.2% (inactive)
13,O=C(NC1CCCCC1)c1cc(C2CC2)on1,108% (active)
14,Nc1c(-c2cccc(Cl)c2)cnn1-c1cccc([N+](=O)[O-])c1,48.6% (active)
15,CCN1C(=O)C(CC(=O)Nc2cc(C)ccc2C)SC1=Nc1ccc(S(N)(=O)=O)cc1 (stereo not drawn),28.8% (inactive)
16,Cc1csc(=NC(=O)c2ccccc2)n1CCO,-11% (inactive)
17,O=C(N/N=C/c1ccccc1O)C1CCCC1,21.6% (inactive)

row,SMILES,inhibition
1,O=C(Nc1cccc([N+](=O)[O-])c1)N1CCc2ccccc2C1,88.6% (active)
2,Cc1nn(CC(=O)N2CCCCC2)c(=O)c2nn(-c3ccccc3)c(C)c12,-2.2% (inactive)
3,CCOc1ccc(NC(=S)N2CCC(NC(=O)c3ccccc3)CC2)cc1,-10.8% (inactive)
4,O=C1CCN(CCc2ccccc2)CCN1CCOc1ccccc1,7.81% (inactive)
5,CCC(C)(C)NC(=O)C(c1ccc(OC)cc1)N(C(=O)CCC(=O)Nc1cc(C)on1)c1ccc(OC)cc1OC (stereo not drawn),8.4% (inactive)
6,Cc1ccc(N=Nc2c(C)[nH]n(-c3ccccc3)c2=O)cc1,25.5% (inactive)
7,NC(=O)Nc1ccccc1C(=O)NCCc1ccccc1,83.7% (active)
8,CCOC(=O)c1ccc(-c2ccc(C(=O)Nc3cccnc3)o2)cc1,73.3% (active)
9,COC(=O)c1c(NC(=O)c2ccc(S(=O)(=O)N3CCOCC3)cc2)sc2c1CCN(C(C)C)C2,-17.4% (inactive)
10,Cc1cccc(COc2ccccc2/C=N/Nc2ccc([N+](=O)[O-])cc2)c1,-8.03% (inactive)
11,O=C(OCc1ccc([N+](=O)[O-])cc1)C1CC(=O)N(Cc2ccccc2Cl)C1 (stereo not drawn),-0.893% (inactive)
12,COc1cccc(C(=O)Nc2nnc(S(=O)(=O)N3CCCCC3)s2)c1,6.87% (inactive)
13,CC(=O)NC(CC(=O)O)c1ccc(F)cc1 (stereo not drawn),-5.08% (inactive)
14,O=C(/C=C/Nc1ccc(S(=O)(=O)Nc2cnc3ccccc3n2)cc1)c1cccnc1,44.7% (active)
15,CC(C)c1cc(C(=O)O)n[nH]1,15.7% (inactive)
16,Cc1cc(=O)oc2c(C)c(OC(C)C(=O)NC3CCN(Cc4ccccc4)CC3)ccc12 (stereo not drawn),-5.37% (inactive)
